The text below walks through data of PubChem BioAssay (Tox21).

Inconclusive results are not listed. Entries that show only a call come without a potency. A number with no mark means an inactive call. The source made the active and inactive calls. Unless noted, calls come from the whole dose curve.

System in the first experiment: not listed separately
Kind of experiment: cAMP Responsive Elements (CRE) small molecule agonists, cell-based qHTS assay (AID 1963590). The settings on record: CRE-bla HEK293T, beta-lactamase FRET ratio, 3 h; series mostly up to 92.4 µM. In short, it runs like this: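 Compound exposure lasted 3 h at 37 C/5% CO2 in CRE-bla HEK 293T cells grown in assay medium with 10% dialyzed FBS and 25 mM HEPES. Reporter signal came from LiveBLAzer B/G FRET substrate, 2 h, room temperature.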
Regarding `O=Cc1cccc([N+](=O)[O-])c1`, the Potency result is “inactive”.
The same measure, in the same setting: next, `CC(COCCO)OCCO` (configuration not stated): “inactive”; `NC(=O)N[C@@H](CCC(=O)O)C(=O)O`: “inactive”; `COc1ccc2cc(C=O)ccc2c1`: “inactive”.
Still for that read-out and setting: next, `CC(O)CCCCn1c(=O)c2c(ncn2C)n(C)c1=O` (configuration not stated): “inactive”; `NC(=O)CCCCC(N)=O`: “inactive”; `NCC1CCCC(CN)C1` (configuration not stated): “inactive”.
Same read-out and setting: under `CC(=O)CC(=O)Nc1ccc2[nH]c(=O)[nH]c2c1` stands “inactive”; under `Oc1ccc(O)c2c(O)cccc12`, “inactive”; under `CCCOC(C)=O`, “inactive”.
Regarding `CCCCCCCCCCCC[N+](C)(C)CCCS(=O)(=O)[O-]`, the Potency entry is “inactive”.
In the case of `CC(C)=C1CC[C@@H](C)CC1=O`, the Potency entry was “inactive”.
Same read-out and setting: under `O=C(O)c1ccc([N+](=O)[O-])cc1` stands “inactive”; under `C=CCCCCCCCCC(=O)OCCCC`, “inactive”; under `CC(=O)NCCO`, “inactive”.
The same measure, in the same setting: under `NNC(=O)c1cccc(C(=O)NN)c1` stands “inactive”; under `O=C(C(=O)c1ccco1)c1ccco1`, “inactive”; under `COc1ccc(Cl)cc1C`, “inactive”.
Still for that read-out and setting: under `Nc1ncnc2c1ncn2Cc1c(F)cccc1Cl` stands “inactive”.
As to `NC(=S)Nc1cccc2ccccc12`, the activation is -1.04% [at 8.39 µM].
Regarding `NCCOCCN`, the Potency result is “inactive”.
As for `O=C1OC(CN2CCOCC2)CN1/N=C/c1ccc([N+](=O)[O-])o1` (configuration not stated), the Potency entry was “inactive”.
As for `N[C@H]1C(O)O[C@H](CO)[C@@H](O)[C@@H]1O` (some centres not stated), the Potency result is “inactive”.
Same read-out and setting: under `C=C(C)[C@H]1CC=C(C)CC1` stands “inactive”; under `CC1=CC[C@@H](C(C)(C)O)CC1`, “inactive”; under `CCCCCCCCCCCCCCC(=O)O`, “inactive”.
On to `CC(COC(=O)c1ccccc1)OC(=O)c1ccccc1` (configuration not stated), for which the Potency entry was “inactive”.
As to `F[Si-2](F)(F)(F)(F)F`, the Potency entry was “inactive”.
On to `NNS(=O)(=O)c1ccc(Oc2ccc(S(=O)(=O)NN)cc2)cc1`, for which the Potency result was “inactive”.
Consider `O=C(O)CONC(=O)c1ccccc1`, for which the Potency result was “inactive”.
Same read-out and setting: next, `OCC1CC2CC1C1CCC(CO)C21` (configuration not stated): “inactive”; `O=C1CCC(=O)N1`: “inactive”.
With `CCC(=O)OC/C=C(\C)CCC=C(C)C`, the Potency result is “inactive”.
Still for that read-out and setting: under `CC(O)CNCC(C)O` (configuration not stated) stands “inactive”; under `OCc1ccccc1O`, “inactive”; under `CCOC(=O)c1cccc(N)c1`, “inactive”.
Take `CNCCO`: the Potency result was “inactive”.
For the compound `N#CCN(CC#N)CCN(CC#N)CC#N`, the Potency entry is “inactive”.
On the same count and under the same terms, next, `CCCOCCOCCOCCO`: “inactive”.

System in the next experiment: not listed separately
As to the kind of experiment: cAMP Responsive Elements (CRE) small molecule antagonists, cell-based qHTS assay (AID 1963591; active = well fitted inhibition curve with a large enough effect in the signal ratio in the repeat runs, not every such curve was filed as active; the % refers to the signal ratio). Conditions: CRE-bla HEK293T, beta-lactamase FRET ratio; series mostly up to 92.4 µM. The essentials: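 Stimulation used NKH477 at a final 0.25 uM for 3 h in compound-treated CRE-bla HEK293T cells, seeded 18 h beforehand. Reporter activity was measured with LiveBLAzer B/G FRET substrate after 2 h at room temperature.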
For `O=Cc1cccc([N+](=O)[O-])c1`, the Potency entry was “inactive”.
As to `CC(COCCO)OCCO` (configuration not stated), the Potency result is “inactive”.
On the same count and under the same terms, next, `NC(=O)N[C@@H](CCC(=O)O)C(=O)O`: “inactive”; `COc1ccc2cc(C=O)ccc2c1`: “inactive”.
The same measure, in the same setting: next, `CC(O)CCCCn1c(=O)c2c(ncn2C)n(C)c1=O` (configuration not stated): “inactive”; `NC(=O)CCCCC(N)=O`: “inactive”.
For the compound `NCC1CCCC(CN)C1` (configuration not stated), the Potency result was “inactive”.
For the compound `CC(=O)CC(=O)Nc1ccc2[nH]c(=O)[nH]c2c1`, the Potency entry is “inactive”.
Still for that read-out and setting: under `Oc1ccc(O)c2c(O)cccc12` stands “inactive”; under `CCCOC(C)=O`, “inactive”; under `CCCCCCCCCCCC[N+](C)(C)CCCS(=O)(=O)[O-]`, “inactive”.
Still for that read-out and setting: under `CC(C)=C1CC[C@@H](C)CC1=O` stands “inactive”; under `O=C(O)c1ccc([N+](=O)[O-])cc1`, “inactive”; under `C=CCCCCCCCCC(=O)OCCCC`, “inactive”.
Regarding `CC(=O)NCCO`, the Potency entry is “inactive”.
As to `NNC(=O)c1cccc(C(=O)NN)c1`, the Potency entry is “inactive”.
Same read-out and setting: under `O=C(C(=O)c1ccco1)c1ccco1` stands “inactive”; under `COc1ccc(Cl)cc1C`, “inactive”.
Consider `Nc1ncnc2c1ncn2Cc1c(F)cccc1Cl`, for which the Potency entry is “inactive”.
In the case of `NC(=S)Nc1cccc2ccccc12`, the activity change, negative = inhibition is 1.21% [at 8.39 µM].
As for `NCCOCCN`, the Potency entry is “inactive”.
Still for that read-out and setting: under `O=C1OC(CN2CCOCC2)CN1/N=C/c1ccc([N+](=O)[O-])o1` (configuration not stated) stands “inactive”.
Same read-out and setting: next, `N[C@H]1C(O)O[C@H](CO)[C@@H](O)[C@@H]1O` (some centres not stated): “inactive”.
In the case of `C=C(C)[C@H]1CC=C(C)CC1`, the Potency entry was “inactive”.
Take `CC1=CC[C@@H](C(C)(C)O)CC1`: the Potency result is “inactive”.
Still for that read-out and setting: under `CCCCCCCCCCCCCCC(=O)O` stands “inactive”.
Still for that read-out and setting: under `CC(COC(=O)c1ccccc1)OC(=O)c1ccccc1` (configuration not stated) stands “inactive”; under `F[Si-2](F)(F)(F)(F)F`, “inactive”; under `NNS(=O)(=O)c1ccc(Oc2ccc(S(=O)(=O)NN)cc2)cc1`, “inactive”.
On the same count and under the same terms, under `O=C(O)CONC(=O)c1ccccc1` stands “inactive”; under `OCC1CC2CC1C1CCC(CO)C21` (configuration not stated), “inactive”; under `O=C1CCC(=O)N1`, “inactive”.
As to `CCC(=O)OC/C=C(\C)CCC=C(C)C`, the Potency result was “inactive”.
On to `CC(O)CNCC(C)O` (configuration not stated), for which the Potency entry is “inactive”.
With `OCc1ccccc1O`, the Potency entry was “inactive”.
The same measure, in the same setting: under `CCOC(=O)c1cccc(N)c1` stands “inactive”; under `CNCCO`, “inactive”.
As for `N#CCN(CC#N)CCN(CC#N)CC#N`, the Potency entry is “inactive”.
Still for that read-out and setting: under `CCCOCCOCCOCCO` stands “inactive”.

The next experiment deals with Beta-2 adrenergic receptor (Homo sapiens) (UniProt P07550). Kind of experiment: Adrenergic beta2 receptor (ADRB2) small molecule antagonists, cell-based qHTS assay (AID 1963592). Note: nearly all actives have a fitted effect of over 50% in size. Conditions: CHO-ADRB2 cells, isoproterenol-stimulated cAMP HTRF ratio, 0.5 h; series mostly up to 92.4 µM. The essentials: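 Assay format: CHO-ADRB2 cells, 18-20hr seeding at 37C/5% CO2, then compound plus 1nM isoproterenol agonist mix for 0.5hr RT. Homogeneous time-resolved fluorescence cAMP detection after 1hr, expressed as 665/615 nm ratio.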
Beta-2 adrenergic receptor (Homo sapiens), sequence (P07550 whole entry, looked up): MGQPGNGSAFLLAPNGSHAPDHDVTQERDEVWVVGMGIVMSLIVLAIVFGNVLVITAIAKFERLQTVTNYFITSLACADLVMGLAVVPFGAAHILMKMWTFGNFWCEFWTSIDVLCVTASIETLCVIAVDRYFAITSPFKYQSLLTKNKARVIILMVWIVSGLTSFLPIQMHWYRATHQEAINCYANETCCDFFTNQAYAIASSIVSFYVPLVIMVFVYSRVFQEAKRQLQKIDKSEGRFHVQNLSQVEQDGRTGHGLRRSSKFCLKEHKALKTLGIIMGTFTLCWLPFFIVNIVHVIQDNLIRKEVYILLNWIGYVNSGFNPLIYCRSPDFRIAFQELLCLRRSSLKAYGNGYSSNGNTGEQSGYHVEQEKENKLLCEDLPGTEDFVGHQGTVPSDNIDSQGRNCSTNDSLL
On the technique in general: qHTS replaces the single test concentration by a dilution series.
On to `O=Cc1cccc([N+](=O)[O-])c1`, for which the Potency entry is “inactive”.
Still for that read-out and setting: next, `CC(COCCO)OCCO` (configuration not stated): “inactive”; `NC(=O)N[C@@H](CCC(=O)O)C(=O)O`: “inactive”; `COc1ccc2cc(C=O)ccc2c1`: “inactive”.
As for `CC(O)CCCCn1c(=O)c2c(ncn2C)n(C)c1=O` (configuration not stated), the Potency entry is “inactive”.
As for `NC(=O)CCCCC(N)=O`, the Potency entry was “inactive”.
Same read-out and setting: under `NCC1CCCC(CN)C1` (configuration not stated) stands “inactive”.
Still for that read-out and setting: next, `CC(=O)CC(=O)Nc1ccc2[nH]c(=O)[nH]c2c1`: “inactive”; `Oc1ccc(O)c2c(O)cccc12`: “inactive”.
In the case of `CCCOC(C)=O`, the Potency entry was “inactive”.
For the compound `CCCCCCCCCCCC[N+](C)(C)CCCS(=O)(=O)[O-]`, the Potency entry was “inactive”.
For the compound `CC(C)=C1CC[C@@H](C)CC1=O`, the Potency entry was “inactive”.
For `O=C(O)c1ccc([N+](=O)[O-])cc1`, the Potency entry was “inactive”.
The same measure, in the same setting: next, `C=CCCCCCCCCC(=O)OCCCC`: “inactive”; `CC(=O)NCCO`: “inactive”; `NNC(=O)c1cccc(C(=O)NN)c1`: “inactive”.
The same measure, in the same setting: under `O=C(C(=O)c1ccco1)c1ccco1` stands “inactive”.
Same read-out and setting: under `COc1ccc(Cl)cc1C` stands “inactive”; under `Nc1ncnc2c1ncn2Cc1c(F)cccc1Cl`, “inactive”.
Consider `NC(=S)Nc1cccc2ccccc12`, for which the activity change, negative = inhibition is -15.5% [at 8.39 µM].
As to `NCCOCCN`, the Potency entry was “inactive”.
In the case of `O=C1OC(CN2CCOCC2)CN1/N=C/c1ccc([N+](=O)[O-])o1` (configuration not stated), the Potency result was “inactive”.
In the case of `N[C@H]1C(O)O[C@H](CO)[C@@H](O)[C@@H]1O` (some centres not stated), the Potency result was “inactive”.
For the compound `C=C(C)[C@H]1CC=C(C)CC1`, the Potency result is “inactive”.
The same measure, in the same setting: under `CC1=CC[C@@H](C(C)(C)O)CC1` stands “inactive”; under `CCCCCCCCCCCCCCC(=O)O`, “inactive”; under `CC(COC(=O)c1ccccc1)OC(=O)c1ccccc1` (configuration not stated), “inactive”.
As for `F[Si-2](F)(F)(F)(F)F`, the Potency entry was “inactive”.
For the compound `NNS(=O)(=O)c1ccc(Oc2ccc(S(=O)(=O)NN)cc2)cc1`, the Potency entry is “inactive”.
As for `O=C(O)CONC(=O)c1ccccc1`, the Potency result was “inactive”.
As to `OCC1CC2CC1C1CCC(CO)C21` (configuration not stated), the Potency entry was “inactive”.
Same read-out and setting: under `O=C1CCC(=O)N1` stands “inactive”.
The same measure, in the same setting: under `CCC(=O)OC/C=C(\C)CCC=C(C)C` stands “inactive”; under `CC(O)CNCC(C)O` (configuration not stated), “inactive”.
Same read-out and setting: next, `OCc1ccccc1O`: “inactive”.
As to `CCOC(=O)c1cccc(N)c1`, the Potency result is “inactive”.
The same measure, in the same setting: next, `CNCCO`: “inactive”; `N#CCN(CC#N)CCN(CC#N)CC#N`: “inactive”; `CCCOCCOCCOCCO`: “inactive”.
